About 83,000 compounds went through this panel and 20% of them were active in at least one assay; those are over-represented in the sample as a whole.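 Single-dose data. Exposure time 48 hours. Values below 10 considered active.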 Unmarked numbers belong to inactive results. The source made the active and inactive calls.

What all share (assay): NCI-60 one-dose screen, 48 h (100 = growth as untreated, 0 = no growth, -100 = all killed)
One experiment concerns HCT-15 colon. As to conditions: 10 µM.
For another experiment, the system named is HT29 colon. The note with it: 10 µM.
The subject of the next experiment is SNB-75 CNS. As to conditions: 10 µM.
The next experiment deals with SNB-19 CNS. As to conditions: 10 µM.
For a further experiment, the system named is U251 CNS. The note with it: 10 µM.
For another experiment, the system named is SK-MEL-5 melanoma. As to conditions: 10 µM.
For another experiment, the system named is UACC-62 melanoma. The note with it: 10 µM unless noted.
In another experiment the test system is LOX IMVI melanoma. The note with it: 10 µM.
The next experiment concerns SK-MEL-28 melanoma. As to conditions: 10 µM.
The subject of the next experiment is SK-MEL-2 melanoma. As to conditions: 10 µM.
A further experiment deals with EKVX NSCLC. The note with it: 10 µM.
In a further experiment the test system is SN12C renal. As to conditions: 10 µM.
For the next experiment, the system named is UO-31 renal. As to conditions: 10 µM.
For the next experiment, the system named is TK-10 renal. The note with it: 10 µM unless noted.
Another experiment deals with ACHN renal. The note with it: 10 µM.
The subject of a further experiment is CAKI-1 renal. As to conditions: 10 µM.
In the next experiment the test system is CCRF-CEM leukemia. As to conditions: 10 µM.
Another experiment deals with MOLT-4 leukemia. The note with it: 10 µM.
Another experiment relates to A498 renal. As to conditions: 10 µM.
In a further experiment the test system is PC-3 prostate. As to conditions: 10 µM.

Regarding `CN(C)c1ccc2oc(=O)c3ccccc3c2c1`, the growth with HCT-15 colon was 101%; in the experiment on HT29 colon it was 86.7%; with SNB-75 CNS, 57.1%; in the experiment with SNB-19 CNS, 81.3%; in the experiment with U251 CNS, 94.3%; with SK-MEL-5 melanoma, 94.9%. For the same compound, the growth is 68.8% with UACC-62 melanoma; 88.8% in the experiment on LOX IMVI melanoma; 113% in the experiment on SK-MEL-28 melanoma; 106% with SK-MEL-2 melanoma; 50.4% in the experiment with EKVX NSCLC; 89.2% in the experiment with SN12C renal. For the same compound, the growth in the experiment with UO-31 renal is 81%; in the experiment on TK-10 renal, 107%; with ACHN renal it was 103%; in the experiment with CAKI-1 renal it was 98.4%; with CCRF-CEM leukemia, 110%; with MOLT-4 leukemia it was 131%.

Regarding `COc1ccc(/C=C/c2cccc[n+]2C)cc1`, the growth is 99.1% in the experiment with HCT-15 colon; 88% with HT29 colon; 83.2% with SNB-75 CNS; 95.1% with SNB-19 CNS; 77.6% in the experiment with U251 CNS; 105% with SK-MEL-5 melanoma. Moreover, the growth was 114% with UACC-62 melanoma; 94.2% in the experiment with LOX IMVI melanoma; 109% with SK-MEL-28 melanoma; 110% with SN12C renal; 64.9% with UO-31 renal; 91% with ACHN renal. The figures for the growth with CAKI-1 renal, in the experiment with A498 renal and with MOLT-4 leukemia were 63%, 71% and 102%, respectively.

Take `CCS(=O)(=O)c1cc(=O)[nH]c(=O)[nH]1`: the growth with HCT-15 colon is 109%; in the experiment on HT29 colon it was 101%; in the experiment on SNB-75 CNS, 82.4%; in the experiment on SNB-19 CNS it was 102%; in the experiment with U251 CNS, 93.8%; in the experiment on SK-MEL-5 melanoma, 93.2%. The growth in the experiment with LOX IMVI melanoma is 101%; with SK-MEL-28 melanoma, 98.9%; in the experiment on SK-MEL-2 melanoma, 101%; with EKVX NSCLC it was 91.4%; in the experiment on SN12C renal, 101%; in the experiment on UO-31 renal, 90.1%. Moreover, the growth is 102% in the experiment on TK-10 renal; 96.8% in the experiment on ACHN renal; 88.4% in the experiment on CAKI-1 renal; 121% in the experiment with A498 renal; 110% with CCRF-CEM leukemia; 128% with MOLT-4 leukemia.

As to `N/N=C(/Cc1ccccc1)NNC(N)=S`, the growth is 97.5% in the experiment with HCT-15 colon; 95.7% in the experiment with HT29 colon; 87.7% in the experiment on SNB-75 CNS; 105% with SNB-19 CNS; 88.3% in the experiment on PC-3 prostate; 97.3% in the experiment with SK-MEL-5 melanoma. The growth was 101% in the experiment with UACC-62 melanoma; 94.5% in the experiment on LOX IMVI melanoma; 114% in the experiment with SK-MEL-28 melanoma; 104% in the experiment with SK-MEL-2 melanoma; 91.9% with EKVX NSCLC; 104% with SN12C renal. Besides, the growth in the experiment on UO-31 renal is 81.4%; with TK-10 renal, 118%; in the experiment on ACHN renal it was 104%; in the experiment on CAKI-1 renal it was 96.4%; in the experiment with A498 renal it was 87.5%; in the experiment with CCRF-CEM leukemia it was 93.8%. Further, the growth in the experiment with MOLT-4 leukemia is 98.4%.

Turning to `CCCCC1(CC)COC(CCC)OC1` (stereo unspecified), the growth is 91.7% in the experiment on HCT-15 colon; 103% in the experiment on HT29 colon; 99.1% in the experiment on SNB-75 CNS; 99.9% with SNB-19 CNS; 94.7% in the experiment with U251 CNS; 103% in the experiment on SK-MEL-5 melanoma. Also, the growth in the experiment on UACC-62 melanoma is 96.6%; with LOX IMVI melanoma, 97.3%; with SK-MEL-28 melanoma, 115%; in the experiment on SK-MEL-2 melanoma, 104%; in the experiment with EKVX NSCLC, 93.1%; in the experiment on SN12C renal, 97.6%. For the same compound, the growth in the experiment with TK-10 renal was 101%; with ACHN renal it was 99.2%; with CAKI-1 renal it was 84.2%; with A498 renal, 127%; in the experiment with CCRF-CEM leukemia, 102%; in the experiment on MOLT-4 leukemia it was 103%.

With `O=C(O)c1ccc(S(=O)(=O)O)cc1`, the growth is 102% in the experiment with HCT-15 colon; 107% in the experiment with HT29 colon; 94.9% in the experiment on SNB-75 CNS; 106% in the experiment with SNB-19 CNS; 103% with U251 CNS; 110% in the experiment on SK-MEL-5 melanoma. Moreover, the growth is 102% in the experiment on UACC-62 melanoma; 97.3% in the experiment with LOX IMVI melanoma; 109% in the experiment with SK-MEL-28 melanoma; 104% in the experiment with EKVX NSCLC; 95.2% in the experiment on SN12C renal; 64.4% with UO-31 renal. Besides, the growth in the experiment on TK-10 renal is 116%; with ACHN renal, 99.5%; with CAKI-1 renal, 79%; in the experiment with A498 renal, 122%; with CCRF-CEM leukemia, 106%; with MOLT-4 leukemia it was 118%.

Turning to `CC(=O)Nc1ccc(NC(C)=O)c2c1C(=O)c1ccccc1C2=O`, the growth in the experiment with HCT-15 colon is 86.1%; in the experiment on HT29 colon, 99.7%; in the experiment on SNB-75 CNS, 85.9%; in the experiment on SNB-19 CNS, 111%; in the experiment with PC-3 prostate, 81.9%; in the experiment on SK-MEL-5 melanoma it was 96.8%. Moreover, the growth with UACC-62 melanoma is 73.3%; in the experiment on LOX IMVI melanoma, 86%; with SK-MEL-28 melanoma, 115%; in the experiment with SK-MEL-2 melanoma, 103%; in the experiment with EKVX NSCLC it was 73.5%; in the experiment with SN12C renal it was 86.9%. For the same compound, the growth was 59.5% with UO-31 renal; 92.6% with TK-10 renal; 78.8% with ACHN renal; 68.6% in the experiment on CAKI-1 renal; 91.1% with A498 renal; 105% in the experiment with MOLT-4 leukemia.

Regarding `O=c1cc(-c2ccccc2)[nH]c(=S)[nH]1`, the growth was 107% with HCT-15 colon; 101% with HT29 colon; 96.9% in the experiment with SNB-75 CNS; 104% in the experiment with SNB-19 CNS; 91% in the experiment on PC-3 prostate; 104% with SK-MEL-5 melanoma. Further, the growth is 106% in the experiment with UACC-62 melanoma; 98.3% with LOX IMVI melanoma; 103% in the experiment with SK-MEL-28 melanoma; 98.8% with SK-MEL-2 melanoma; 129% in the experiment with EKVX NSCLC; 102% in the experiment with SN12C renal. Besides, the growth was 79.2% in the experiment with UO-31 renal; 95.7% with TK-10 renal; 96.7% with ACHN renal; 175% with CAKI-1 renal; 97.6% with A498 renal; 90.5% in the experiment with CCRF-CEM leukemia. The growth in the experiment on MOLT-4 leukemia was 95.3%.

As for `Cc1cc(/C=C/c2ccc3cc(N(C)C)ccc3[n+]2C)c(C)n1-c1ccccc1`, the growth in the experiment on HCT-15 colon was -29.5% (active); in the experiment with HT29 colon it was 4.1% (active); with SNB-75 CNS, -1.13% (active); in the experiment on SNB-19 CNS, 9.5% (active); in the experiment on U251 CNS, -11.9% (active); in the experiment with SK-MEL-5 melanoma, -96.8% (active). Further, the growth is -38% (active) with LOX IMVI melanoma; -63.9% (active) in the experiment with SK-MEL-28 melanoma; -51.6% (active) with SK-MEL-2 melanoma; 0.119% (active) with EKVX NSCLC; -25.7% (active) in the experiment with SN12C renal; 1.75% (active) in the experiment on UO-31 renal. The growth is -5.02% (active) in the experiment on TK-10 renal; -83.5% (active) with ACHN renal; -31% (active) in the experiment on CAKI-1 renal; -25% (active) in the experiment with A498 renal; 0.765% (active) in the experiment with CCRF-CEM leukemia; 0.162% (active) in the experiment with MOLT-4 leukemia.
